Experimental data from PubChem BioAssay AID1347056 (Sanford-Burnham Center for Chemical Genomics, 2019).
Hit rate of the full screen: of about 360,000 compounds, about 3,600 (1%) were called active. The sample as a whole holds a higher share of actives than the screen did. Values without a mark were called inactive.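 How the source made its calls: active means compounds whose plate-normalised and pattern-corrected inhibition of the luciferase reporter signal at the single screening dose is 50% or more; inactive means the rest.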

experiment: TROY pathway blockers in reporter cells – Q293 LMP1-TROYcd cells, NF-kB luciferase, uHTS, primary screen (AID 1347056); details: 4 h, at 10 µM, hits give high values

Structure (SMILES) | inhibition
CC(=O)Nc1ccc(NC(=O)C(C)OC(=O)c2ccccc2C(=O)c2ccc(Cl)c([N+](=O)[O-])c2)cc1 (configuration not stated) | 51% (active)
Cc1ccc(N(C(=O)C(F)(F)F)C(C(=O)NC2CCCCC2)c2ccncc2)cc1C (configuration not stated) | -2.62%
Cc1nnc(OCC(=O)NCCC2=CCCCC2)c2ccccc12 | -8.28%
O=C(Nc1ccc2c(c1)OCO2)C1CC1(Cl)Cl (configuration not stated) | -31.7%
O=C(CN1CCOCC1)Nc1ccc(NC(=O)CN2CCOCC2)c(Cl)c1 | -4.68%
COc1ccc(NC(=O)CCNC(=O)Cn2cnc3sc4c(c3c2=O)CCCC4)cc1OC | 11.8%
CN(C)C(=S)Nc1ccc(Br)cc1Cl | 2.66%
CCCCCn1nnnc1C1c2ccccc2C(=O)N1Cc1ccco1 (configuration not stated) | -7.23%
O=C(NN=Cc1ccc2c(c1)CCC2)c1ccccc1O | -55%
CCOC(=O)[C@]12CCC=C1N(CCC1=CCCCC1)C(=O)[C@H](CC(=O)NCc1ccc(C)o1)C2 | -3.05%
Cc1nc(Nc2ccc(S(=O)(=O)N3CCCC3)cc2)c2nnn(Cc3ccccc3)c2n1 | 22.5%
CC(C)C[C@H]1CNC(=O)C(=O)N1C[C@H]1CCCN1C[C@H](Cc1ccc(O)cc1)N1C[C@H](CC(C)C)N(CC2CCCCCC2)C(=O)C1=O | -20.6%
O=C1/C(=C\c2ccc([N+](=O)[O-])cc2)CS(=O)(=O)C/C1=C/c1ccc([N+](=O)[O-])cc1 | 75% (active)
c1ccc(-c2cc3c(NCC4COc5ccccc5O4)ncnc3s2)cc1 (configuration not stated) | 59.3% (active)
Nc1nc(SCC(=O)Nc2cc(C(F)(F)F)ccc2Cl)[nH]c(=O)c1NC(=O)c1ccco1 | -8.07%
O=C(Nc1ccc(Cl)cc1)c1cc2nc(C3CC3)cc(C(F)(F)F)n2n1 | -25.1%
CC(C)(Oc1ccc(C2CC2(Cl)Cl)cc1)C(=O)O (configuration not stated) | -11.2%
O=C(/C=C/Sc1ncn[nH]1)c1ccc(Cl)cc1 | 66% (active)
C=C(C)CNC(=O)c1ccc(OC2CCN(C(=O)COC)CC2)cc1 | -21.5%

Structure (SMILES) | inhibition
COc1ccc(/C=C/c2noc(-c3ccccc3OC(C)=O)n2)cc1 | 48.6%
CCOC(=O)c1c(-c2ccccc2)oc2cc(Br)c(O)c(C=O)c12 | 74.6% (active)
O=C(NCc1cccs1)c1cc(-c2ccccn2)nc2ccc(Br)cc12 | -12.5%
CN(C(=O)COc1ncnc2c1cnn2-c1ccccc1)C1CCCCC1 | 11.5%
COc1cccc(-c2cc(NC(C)=O)c3ncc(-c4cccc(C(C)=O)c4)n3c2)c1 | 12.8%
Cc1cccc(-n2ncc(Cl)c(Cl)c2=O)c1 | 72.5% (active)
COc1cc2cc(C(=O)N/N=C/c3cccc(OC)c3OC)[nH]c2cc1OC | 69.2% (active)
COc1ccc(-n2ncc3c(SCC(=O)NNC(C)=O)ncnc32)cc1 | -14.8%
CC1CCN(C(=O)c2ccc3c(=O)n4c(nc3c2)CCCCC4)CC1 | 5.45%
O=C(Cc1ccccc1F)NC1CCSc2ccccc21 (configuration not stated) | 6.21%
CCOC(=O)c1c(C)[nH]c(C)c1C(=O)CSc1nc(N)cc(N)n1 | 4.52%
N#Cc1ccc(C(=O)Nc2nc(-c3cccs3)c(C(=O)C(F)(F)F)s2)cc1 | 53.3% (active)
O=C1C=CC(=O)N1c1ccc(N2CCCCC2)cc1 | -3%
OC[C@@H]1CN(Cc2ccncc2)C[C@H](n2cnc3c(N4CCN(c5ccccc5)CC4)ncnc32)O1 | 37.7%
O=C(CCNC(=O)Cn1ccc2ccccc2c1=O)NCCC1=CCCCC1 | 7.75%
COc1cccc2[nH]c(C(=O)NCCc3ccccc3)cc12 | -24.7%
O=C(Nc1ccccc1Cl)/C(Cl)=C(\Cl)S(=O)c1ccccc1 (configuration not stated) | 86.9% (active)
CCCNC(=O)c1c(Cl)cnn1-c1ccc(C)cc1 | -51.1%
COc1ccc(C(=O)O)cc1S(=O)(=O)NCc1cccnc1 | -5.43%

Structure (SMILES) | inhibition
CC1=CC=CN2C1=NC(=O)CC2(C)C(=O)N(CC(=O)NC1CCCC1)c1ccccc1C (configuration not stated) | 6.68%
CCC(CC)C(=O)Nc1ccc(S(=O)(=O)Nc2nccs2)cc1 | -15.5%
O=C1c2ccccc2C2=Nc3ccccc3SC(c3ccccc3F)C12 (configuration not stated) | 63.5% (active)
Cc1ccc(CSc2nc3[nH]ncc3c(=O)[nH]2)cc1 | -16.1%
O=C(c1ccc2c(c1)C(=O)N(Cc1ccncc1)C2=O)N1CCN(S(=O)(=O)c2ccc(OC(F)(F)F)cc2)CC1 | 0.85%
COc1ccc(C)cc1S(=O)(=O)NCCc1ccccc1 | 10.5%
O=C(Nc1ccccc1)Nc1nnc(COc2ccccc2F)s1 | 53.5% (active)
COc1cccc(-c2cc3nc(NCc4ccccc4OC)n(C)c(=O)c3s2)c1 | -20.1%
Cc1ccsc1C(=O)OCC(=O)Nc1cccc(F)c1 | -57.4%
COC(=O)c1cc(=O)n(-c2c(Cl)cc(C(F)(F)F)cc2Cl)[nH]1 | 6.27%
Cc1cccnc1C(NC(=O)C1CCN(Cc2ccc(Cl)c(Cl)c2)CC1)c1ccc(Cl)cc1 (configuration not stated) | 4.08%
CCCCC[C@H]1CN(C2CCCCC2)C(=O)[C@@H]1CC(=O)NCc1ccc(OC)cc1 | 14.9%
COC(=O)C1=C(C)N=C2SC(C)C(=O)N2C1/C=C/c1ccccc1 (configuration not stated) | 0.14%
CN1CCN(CCCNC(=O)c2ccc(/C=C3\Oc4ccccc4N(Cc4ccc(Cl)cc4)C3=O)cc2)CC1 | 80.6% (active)
COC(=O)CCNc1ccc2c(c1)OCCO2 | 78.2% (active)
COc1ccc(-c2nn(-c3ccccc3)cc2CN2CCCO2)c(F)c1 | -17.1%
O=C(/C=C/c1cnc2ccccc2n1)NC1CCCCCC1 | -49.1%
CCN(C(=O)CSc1nnc(-c2ccncc2)o1)c1ccccc1 | 2.98%
CC1CCCCC1NC(=O)Cn1cnc2c1c(=O)n(C)c(=O)n2C (configuration not stated) | -7%
